Screening results as filed in PubChem BioAssay.
Hits are enriched below; roughly 12% of the tested compounds scored in any of these assays.
Sm TGR block: S. mansoni TGR enzyme inhibition | actives 3% (n = 360,000) | Q962Y6 | Potency, µM (doses to about 114 µM), without a hit: top-dose activity change, negative = inhibition, most hits filed as inhibitors | AID 485364 | purified TGR, DTNB reduction, TNB absorbance 405 nm; active means well fitted inhibition curve with a large enough effect; inconclusive means small, poorly fitted or top-dose-only effect; inactive means no such curve, though single readings can be large or run the other way; further: potency means the concentration at half of the fitted maximal effect; on the % scale 0 is the no-effect control and ±100 the full control effect; nearly all actives have a fitted effect of over 60% in size
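Kinetic colorimetric format: TGR-catalysed, NADPH-driven DTNB reduction monitored via TNB absorbance. Enzyme dispensed at 20 nM; compound exposure 15 min at room temperature before reaction start.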
Shiga inhibitor: Shiga toxin inhibition; Vero cells, Shiga toxin protein synthesis inhibition reporter; inhibition, % at 38.7 µM; actives 9.2% (n = 290,000); AID 2315; in the data active means inhibition mostly above about 28%, no sharp cut-off; inactive means mostly below about 43%; further: 0% is about no effect
Cycloheximide cs: affects cycloheximide protein synthesis inhibition readout, counter-screen; cell reporter, cycloheximide protein synthesis inhibition counterscreen; max response, %; actives 12% (n = 300,000); in the data active means max response mostly above about 13%, no sharp cut-off; inactive means mostly below about 14%; further: read at 38.3 µM for the half of the compounds with a filed dose; 0% is about no effect
FMDV inh: foot and mouth disease virus antiviral activity. FMDV antiviral cell-based qHTS. Potency, µM (top dose mostly 57.9 µM), for the others: at the highest dose activity change, negative = inhibition, usual class: inhibitors. actives 1.2% (n = 410,000). AID 1159524; calls by dose curve; tested in HEK293T cells; further: read-out not given here; potency means the concentration at half of the fitted maximal effect; on the % scale 0 is the no-effect control and ±100 the full control effect; nearly all actives have a fitted effect of over 45% in size
Numbers without * were called inactive; ? = inconclusive; nt = not tested or not shown; + = active, no number.

SMILES | Sm TGR block | Shiga inhibitor | Cycloheximide cs | FMDV inh
COC(=O)c1ccc(NC(=O)CSc2nc(=O)[nH]c3c2CCCC3)cc1 | -20% | nt | nt | -14%
COc1ccc(OCCC(=O)Nc2cc(C)on2)cc1 | 40µM* | -1 | -4 | -17%
CC1(C)CC(=O)C2=C(C1)Nc1ccccc1NC2c1cccc(F)c1 (stereo not given) | 4% | -15 | -3 | -9%
CCOc1ccccc1CNC(=O)Cc1ccc(NC(=O)N2CCCCc3ccccc32)cc1 | 6% | nt | nt | -17%
CC(Sc1ncnc2ccccc12)C(=O)Nc1ccc2c(c1)OCCO2 (stereo not given) | -13% | -2 | 14 | 16µM*
COc1ccc(C(=O)c2ccc(N3CCOCC3)cc2)c(OC)c1 | ? | 14 | 14* | 0%
COc1ccc(C(=O)N/N=C(\C)CC(=O)NC2CCCCC2)c(OC)c1 | -38% | 17 | 11 | -11%
Cc1cccc(NC(=S)NNC(=O)c2cccc([N+](=O)[O-])c2)c1 | 0% | 50* | 19* | 8%
CCc1nnc(NC(=O)CSc2nc(-c3ccccc3)c(-c3ccccc3)o2)s1 | 11% | -2 | -1 | ?
COc1ccccc1CNC(=O)Cn1c(=O)nc(-c2ccccc2F)c2cc(Cl)ccc21 | 3% | nt | nt | -27%
Cc1nc(-n2nc(C)c(CCC(C)C)c2C)sc1C(=O)Nc1ccc(Cl)cc1 | 3% | nt | nt | 23%
COc1cc(CN2CCC(C(=O)NC(c3ccc(F)cc3)c3ccc4ccccc4n3)CC2)cc(OC)c1 (stereo not given) | nt | nt | nt | 35µM*
O=C1NC(=O)N(CCc2ccc(F)cc2)C(=O)/C1=C/c1cccs1 | ? | 43 | 7 | ?
CN(Cc1cccs1)C(=O)CNC(=O)c1ccco1 | -27% | 58 | 22* | 35%
CCN1C(=O)c2cccc3c(NC(=O)c4ccc5c(c4)OCCO5)ccc1c23 | 3% | 10 | 13* | nt
Cc1cccc(/C=N/NC(=O)c2cccc([N+](=O)[O-])c2)n1 | 11% | 3 | -2 | -15%
CCc1ccc(NC(=O)c2noc(C(C)C)c2[N+](=O)[O-])cc1 | ? | 151* | 48* | 12%
CCOc1ccccc1NC(=O)Nc1ccc2nc(N3CCN(C)CC3)cc(C)c2c1 | 2% | nt | nt | 23%
CCCc1ccc2oc(C(=O)NCCN3CCCC(O)C3)c(C)c2c1 (stereo not given) | 0% | 77* | 34* | 7%
COc1ccc(-c2cc(N3C(=O)Nc4ccccc4N3O)n[nH]2)cc1OC | -7% | 19 | 13* | 9%
Cn1c(=O)c2c(nc(N/N=C/c3ccc(OC(=O)c4ccco4)cc3)n2Cc2ccccc2)n(C)c1=O | 1% | 6 | -5 | 13µM*
Cc1cc(Cl)cc(Cl)c1OCCCCN(C)C | 5% | -17 | 47* | -26%
COc1ccc(NC(=O)COC(=O)C2CC3C=CC2C3)cc1 (stereo not given) | -5% | 42* | 20* | 36%
CCc1c(-c2ccccc2OC)ncn1Cc1cccc(-c2ccccc2)c1 | nt | nt | nt | 0%
COc1ccc2cc(CN(CCc3ccccc3)Cc3nnnn3Cc3ccco3)c(=O)[nH]c2c1 | ? | -15 | -2 | -26%
SMILES | Sm TGR block | Shiga inhibitor | Cycloheximide cs | FMDV inh
COc1ccc(CCNC(=O)NC23CC4CC(CC(C4)C2)C3)cc1 | 5% | 62 | 30 | nt
C#CCN1C(=O)S/C(=C\c2ccc(N3CCOCC3)cc2C)C1=O | nt | 70* | 24* | 5%
CCc1cccc(-n2c(=O)c3cccnc3n2CC(=O)NCc2ccccc2)c1 | -5% | nt | nt | -1%
Cc1ccc(CSc2nnc(C)c(=O)n2N)cc1 | 1% | 5 | 12* | 7%
O=C(CSc1nc2c(c(=O)n1-c1ccc(F)cc1)SCC2)NCc1ccco1 | 40µM* | 17 | -3 | -4%
CC(=O)Nc1ccc(SCC(=O)c2cc(C)n(C)c2C)cc1 | -17% | 29 | 10 | 34%
CC(C)(C)c1ccc(OCCn2cc(C(=O)c3ccco3)c3ccccc32)cc1 | 16% | nt | nt | ?
Cc1ccc([N+](=O)[O-])c(Oc2ncnc3c2oc2ccccc23)c1 | 2% | nt | nt | 29%
COc1ccc(/C=C(/CC(=O)Nc2ccccc2)c2nc3ccccc3s2)cc1 | 2% | 9 | 13 | 33%
O=C(CSCc1ccccc1)N1CCN(c2ccccc2)CC1 | -9% | + | 47* | 50%
C/C(=N\NC(=O)c1ccc2c(c1)OCO2)c1ccc(C(=O)O)s1 | 5% | 54* | 31* | 16%
CCN(C(=O)Cc1c(C(=O)O)c(C)cn1C)c1cccc(Cl)c1 | 6% | nt | nt | -20%
Cc1ccc(Nc2nc3c(c(=O)[nH]2)CCCC3)cc1 | -22% | 21 | -3 | 32%
Cc1ccc(Nc2nnc(-c3ccc(C)c(S(=O)(=O)N4CCOCC4)c3)c3ccccc23)cc1 | -13% | nt | nt | -7%
Cc1ccc(NC(=O)Cn2c(=O)n(CCC(=O)N3CCc4ccccc4C3)c(=O)c3ccccc32)cc1 | 15% | nt | nt | 4%
Cc1nc(C)c(C(=O)N/N=C/c2c[nH]c3ccccc23)s1 | -10% | -5 | 15 | -2%
CC(=O)Nc1ccc(-c2cn3cc(C)ccc3n2)cc1 | 7% | 61* | 42* | -17%
Cc1cc(Nc2ccc(C)c(Cl)c2)nc(N2CCOCC2)n1 | 10% | 13 | 7.5* | -15%
Clc1ccc(-c2cn3ccccc3n2)cc1 | -5% | 40* | 37* | -5%
CCCn1cnc2sc(C(N)=O)c(C)c2c1=O | 4% | 24 | 7 | -15%
COC(=O)NN=C1CCC(c2ccccc2)CC1 (stereo not given) | -16% | 30* | 25 | 6%
CCOC(=O)Cc1csc(NC(=O)/C=C/c2ccc(Br)o2)n1 | 10µM* | 34 | 27 | ?
NC(=O)c1cc([N+](=O)[O-])ccc1NCc1ccc(F)cc1 | -8% | nt | nt | 44%
CC(C)CC(=O)Nc1c2c(nn1-c1ccc(F)cc1)CS(=O)C2 (stereo not given) | -14% | 19 | 24* | -17%
COc1ncc2nc(-c3cccs3)c(=O)n(C)c2n1 | nt | nt | nt | 7%
SMILES | Sm TGR block | Shiga inhibitor | Cycloheximide cs | FMDV inh
Cc1[nH]c2ccc(C(=O)NCc3ccccn3)cc2c1C | -13% | 55* | 29* | 42%
Cc1c(/C=C(\C#N)C(=O)Nc2cccc(Cl)c2)c2ccccc2n1Cc1ccccc1 | 3% | nt | nt | ?
COc1cccc(C(=O)/C=C/Nc2ccc(S(=O)(=O)Nc3cc(OC)nc(OC)n3)cc2)c1 | 4% | 69* | 34* | 13%
CC(=O)Nc1ccc(NC(=O)CCCCCN2C(=O)c3ccccc3C2=O)cc1 | -2% | -5 | 0 | -1%
CC(=O)NNc1ncnc2c1cnn2-c1ccc(C)c(C)c1 | 1% | 65* | 56* | 13%
CSC1=NSC2=NC(=O)/C(=C/c3coc4ccc(O)cc4c3=O)C(=N)N12 | ? | -29 | -2 | -26%
CC(C)C[C@H](CO)Nc1nc(Nc2cccc(Cl)c2)c2ncn(C(C)C)c2n1 | -1% | 42* | 23* | 24%
COc1cc(/C=N/Nc2nc(-c3ccc(S(=O)(=O)N(C)C)cc3)cs2)ccc1O | -20% | 50* | 13* | 35µM*
CCOC(=O)N1CCC(NC(=O)c2ccc3c(c2)N(Cc2ccccc2)C(=O)c2ccccc2S3(=O)=O)CC1 | -3% | nt | nt | -4%
C=CC(=O)N1C/C(=C/c2ccc(F)cc2)C(=O)/C(=C\c2ccc(F)cc2)C1 | nt | nt | nt | 8.9µM*
Cc1ccc(C(=O)NNC(=O)c2ccc(C)cc2)cc1 | 8% | 20 | 16 | 26%
CCOC(=O)c1ccc2c(c1)sc(=NC(=O)c1ccco1)n2CCOC | -11% | 14 | 6 | 5%
